# Test results from PubChem BioAssay (Tox21).
# Unmarked numbers belong to inactive results. The call rests on the fitted dose curve.
# Target: Muscarinic acetylcholine receptor M1 (Homo sapiens) (UniProt P11229)
# Assay: Cholinergic receptor muscarinic 1 (CHRM1) small molecule agonists, cell-based qHTS assay (AID 1963589); further: nearly all actives have a fitted effect of over 35% in size
# Settings: CHRM1-CHO cells, agonist mode, calcium flux fluorescence; series mostly up to 76.8 µM; activation: at the top concentration
# Excerpt: National Center for Advancing Translational Sciences [NCATS]
# Division of Preclinical Innovation [DPI]
# U.S. Environmental Protection Agency [EPA]
# National Institutes of Environmental Health Sciences [NIEHS]
# National Toxicology Program [NTP]
# U.S. Food and Drug Administration [FDA]
# The CHRM1 is a muscarinic receptor. This receptor plays a crucial role in learning and memory processes and has long been identified as a promising therapeutic target for the improvement of cognitive decline in Alzheimer's disease (AD). The CHRM1-CHO cell line stably expressing human muscarinic acetylcholine receptor M1 (CHRM1) can be used for screening agonists and antagonists of interactions between CHRM1 and its ligands. The CHRM1-CHO Calcium Flux Assay is a homogeneous fluorescence-based assay for detecting the intracellular calcium level using FDSS kinetic plate reader system.
# CHRM1-CHO cells were dispensed at 1000 cells/3uL/well in 1536-well black-clear bottom plates using a Multidrop Dispenser. After the assay plates were incubated at a 37 C/5% CO2 incubator for 18 h, 3 uL of Dye Loading Buffer was transferred to the assay plate by a Flying Reagent Dispenser. The assay plates were incubated at 37 C for 1h. For agonist mode, 23 nL of compounds dissolved in DMSO, positive controls or DMSO only was transferred to the assay plate by a pin tool. […] Each test compound was measured at 15 concentrations in three independent runs.
# On the % scale 0 is the no-effect control and ±100 the full control effect.
# Chain of Muscarinic acetylcholine receptor M1 (Homo sapiens) (P11229 whole entry, looked up): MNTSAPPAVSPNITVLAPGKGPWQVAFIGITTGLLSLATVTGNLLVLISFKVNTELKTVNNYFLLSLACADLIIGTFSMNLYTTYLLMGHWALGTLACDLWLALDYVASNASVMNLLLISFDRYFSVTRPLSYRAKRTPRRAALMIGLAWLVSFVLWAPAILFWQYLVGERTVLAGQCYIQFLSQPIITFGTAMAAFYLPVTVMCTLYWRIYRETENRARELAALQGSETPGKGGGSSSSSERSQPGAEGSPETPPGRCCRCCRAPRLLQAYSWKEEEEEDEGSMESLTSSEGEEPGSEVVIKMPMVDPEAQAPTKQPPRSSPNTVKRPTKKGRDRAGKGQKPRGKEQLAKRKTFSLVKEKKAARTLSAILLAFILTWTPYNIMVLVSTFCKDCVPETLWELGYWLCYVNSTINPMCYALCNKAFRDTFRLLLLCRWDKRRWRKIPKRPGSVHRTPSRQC
row,SMILES,activation
1,CC1(C)CC(N)CC(C)(C)N1,-0.547%
2,CC(C)(C)C1=CC(=O)C(C(C)(C)C)=CC1=O,-0.0901% [at 35.3 µM]
3,C/C=C(\C)C#N,-0.341%
4,CCCCCCCCCCCCCCCCCC(=O)OCCCCCCCCCCCCCC(C)C,0.35%
5,O=C(CCC1CCN(Cc2ccccc2)CC1)c1ccc2c(c1)NCCCC2,-0.121% [at 35.3 µM]
6,CCCCCCC(CCCCCCCCCCC(=O)OCC(COC(C)=O)OC(C)=O)OC(C)=O (stereo not given),0.0376% [at 35.3 µM]
7,O=Cc1cccc(Br)c1,-0.379%
8,CC(C)CCCCCCc1ccc(OCCOCCO)cc1,-0.964%
9,CCN(Cc1c(F)cccc1Cl)c1c([N+](=O)[O-])cc(C(F)(F)F)cc1[N+](=O)[O-],-0.42%
10,CCC(C)COC(=O)CC(C)C (stereo not given),1.84%
11,Cl[Si](Cl)(c1ccccc1)c1ccccc1,-0.888%
12,C=C[C@@H](C)CCC=C(C)C,-0.0013%
13,C=C(C)C(=O)OCC1CCCO1 (stereo not given),-0.0724%
14,CCOc1ccc2ccccc2c1C(=O)N[C@@H]1C(=O)N2[C@@H]1SC(C)(C)[C@@H]2C(=O)O,0.0151% [at 35.3 µM]
15,C=CC(=O)O,0.276% [at 35.3 µM]
16,[O]=[Bi],0.394% [at 6.97 µM]
17,Cc1ccc(CCn2c3c(c4cc(Cl)ccc42)CN(C)CC3)cn1,-0.373% [at 35.3 µM]
18,COc1cc2c(cc1OC)C(C(C(=O)N(CCc1ccc(OC)c(OC)c1OC)CCc1ccc(OC)c(OC)c1OC)c1ccccc1)=NCC2 (stereo not given),-0.623% [at 35.3 µM]
19,c1ccc2c(CC3=NCCN3)cccc2c1,-0.921% [at 35.3 µM]
20,CCCCNc1c(C(=O)OCC)c(C)nc2c1cnn2CC,0.0026% [at 35.3 µM]

row,SMILES,activation
1,OCc1ccccn1,0.0614% [at 35.3 µM]
2,CCCCOC(=O)[C@@H](C)Oc1ccc(Oc2ccc(C(F)(F)F)cn2)cc1,-0.396%
3,CC(N)CCCC(C)(C)O (stereo not given),0.368% [at 35.3 µM]
4,CN(C)c1ccc(CCO)cc1,1.23%
5,O=c1cccccc1O,-0.0906%
6,C/C=C/C(=O)Oc1c(CCCCCC(C)C)cc([N+](=O)[O-])cc1[N+](=O)[O-],8.73%
7,CN(C)CCN(Cc1ccc(Cl)cc1)c1ccccn1,3.37% [at 35.3 µM]
8,CC(C)C(=O)OC/C=C/c1ccccc1,-0.584%
9,CN(C)CCn1nnnc1SCC1=C(C(=O)O)N2C(=O)[C@@H](NC(=O)Cc3csc(N)n3)[C@H]2SC1,0.977% [at 35.3 µM]
10,CCC(=O)O[C@]1(C(=O)SCF)[C@H](C)C[C@H]2[C@@H]3C[C@H](F)C4=CC(=O)C=C[C@]4(C)[C@@]3(F)[C@@H](O)C[C@@]21C,0.789% [at 35.3 µM]
11,CCOC(=O)CC1(C)OCC(C)O1 (stereo not given),0.769%
12,CCN1CCCC1CNC(=O)c1cc(S(=O)(=O)CC)c(N)cc1OC (stereo not given),-0.449% [at 35.3 µM]
13,C=CC(=O)OCC(Br)CBr (stereo not given),-0.563%
14,O=C1CCCCCCCCCCC(=O)OCCO1,1.46%
15,c1cc(N(CC2CO2)CC2CO2)ccc1Cc1ccc(N(CC2CO2)CC2CO2)cc1 (stereo not given),0.431%
16,CCCC(=O)OC(=O)CCC,-0.953%
17,CCC1(CO)COCOC1,-0.0785%
18,CC1OCCC1=O (stereo not given),-0.012%
19,CC(C)=CCC/C(C)=C\C#N,0.0597%
20,Cc1cccc(C)n1,-0.0748%
